Out of some 85,000 compounds screened, about 440 (0.52%) showed an effect of 50% or more. Many of the other results were omitted from the sample, so strong results are more common in it than they were.
Assay: In vitro enzyme assay to detect hydrolysis of chlorophenol red-beta-D-[…] directly proportional to the number of Toxoplasma stably expressing beta-galactosidase
Format: functional, organism-based, Toxoplasma gondii
Design: scale not given: in the data most compounds retested in dose-response had high values

Row | Structure (SMILES) | Percent Effect (50 µM) [%] | Percent Effect (10 µM) [%]
1 | CCCNc1cc(-c2c[nH]nc2C2CCN(C(=O)C3CCC3)C2)ccn1 (configuration not stated) | – | 94.14
2 | O=C(NC1CN(c2ccc(C(F)(F)F)cn2)C1)C1CC1 | -14.77 | –
3 | COCCNC(=O)c1nnn(Cc2ccccc2)c1OC | – | 38.59
4 | c1cnc(-c2nn3c(CN4CCCCCC4)nnc3s2)cn1 | – | 65.52
5 | NCCC(=O)N1CCCC1Cc1cccc(F)c1 (configuration not stated) | -2.968 | –
6 | CCn1nc(C)c2nc(C(C)C)nc(NCCCn3ccnc3)c21 | – | 76.16
7 | CC(CN)C(=O)Nc1cn[nH]c1 (configuration not stated) | 55.25 | –
8 | COc1ccc(CN2CCCC2)cc1Oc1ccc2c(c1)CC(CN)O2 (configuration not stated) | – | -15.09
9 | CC(c1ccccc1)n1c(SCC(=O)O)nnc1-c1ccccc1Cl (configuration not stated) | – | -2.501
10 | Cc1cnc(N)nc1NCC(O)CN1CCCCC1 (configuration not stated) | 10.92 | –
11 | Cc1ccc(CN(C)C(=O)CSc2nncn2C)o1 | 6.979 | –
12 | OCC1CCN(Cc2ccccc2)CC1 | -5.201 | –
13 | COCc1nc(C2CCN(S(C)(=O)=O)C2)no1 (configuration not stated) | -61 | –
14 | COCCNc1nc(-c2ccc(O)cc2O)cs1 | 0.3364 | –
15 | c1cncc(CCNCc2cccc3c2OCCO3)c1 | -5.823 | –
16 | COc1ncccc1C(=O)NCC(=O)N1CCCC1 | -2.429 | –
17 | CC(O)CN1CCN(C(=O)CN(C)C2CC2)CC1 (configuration not stated) | 3.925 | –
18 | CNc1ncc2c(n1)CN(Cc1ccc(Cl)cc1)C2=O | – | -51.17
19 | COc1ccc(N2Cc3nc(N)ncc3C2=O)cc1 | – | 9.612
20 | COC(=O)CNc1ccc2ccn(C)c(=O)c2c1 | -16.28 | –
21 | CN(C)S(=O)(=O)CCNC1CCCNC1 (configuration not stated) | 23.13 | –
22 | O=C(CC1CCCC1)N1C[C@H](OCc2ccncc2)[C@H]2OCCC[C@H]21.O=C(O)C(F)(F)F | – | -2.876
23 | N#CCC1COc2ccccc2O1 (configuration not stated) | -13.18 | –
24 | Cc1nnc2n1N=C(c1cccs1)CS2 | -17.29 | –
25 | Cc1ccc(CNC(=O)C2(C)CCCCC(=O)N2)o1 (configuration not stated) | 14.66 | –
26 | CN(C)S(=O)(=O)CCCN1CCC2(CCCNC2=O)C1 (configuration not stated) | 25.69 | –

Row | Structure (SMILES) | Percent Effect (50 µM) [%] | Percent Effect (10 µM) [%]
27 | CCOC(=O)CNC(=O)NCCc1ccc(OC)cc1 | -17.09 | –
28 | O=C(CC1CCCC1)NCCc1noc(CO)n1 | 66.39 | –
29 | CCC(=O)NC(C)(C#N)C(C)C (configuration not stated) | 2.056 | –
30 | NC(=O)CN1CCCN(C(=O)c2ccc(Br)o2)CC1 | -5.913 | –
31 | Cc1cc2[nH]c(=O)c(=O)[nH]c2cc1S(=O)(=O)NC1CCCCC1 | – | 9.258
32 | COc1c(CNCCS(C)(=O)=O)c(C)nn1C | 3.832 | –
33 | NC(=O)C1CCN(CCOc2ccccc2F)CC1 | -5.356 | –
34 | Cc1cccc(CNC(=O)C2CCCCC(=O)N2)c1 (configuration not stated) | -7.628 | –
35 | c1csc(N2CCN(c3ncnc4sccc34)CC2)n1 | – | 15.87
36 | Cc1[nH]c2ccccc2c1-c1ccnc(N[C@@H](C)CO)n1 | – | 58.12
37 | NC(CC1CCCC1)c1ccc(Oc2ccccc2)cc1 (configuration not stated) | – | 55.94
38 | Cc1nnc(SCCNC(=O)CC2C=CS(=O)(=O)C2)s1 (configuration not stated) | 45.65 | –
39 | NC(=O)CN1CC(c2nc(C3CC3)no2)C1.O=C(O)C(=O)O | – | -8.991
40 | CC(NC(=O)NCCCN1CCCC1=O)c1ccco1 (configuration not stated) | -1.872 | –
41 | CCN(CC)c1nc(C)cc(C(=O)Nc2cnn(CC)c2)n1 | – | -30.04
42 | O=C(CN1CCN(C(=O)c2ccco2)CC1)NC1CC1 | 54.85 | –
43 | O=C(CNC1(CO)CCOCC1)Nc1cccc(F)c1 | -18.29 | –
44 | CCS(=O)(=O)c1cccc(CN)c1 | 21.69 | –
45 | COc1ncccc1CNC(=O)NC1CCS(=O)(=O)C1 (configuration not stated) | -1.32 | –
46 | CC(C)CC(=O)N1CC[C@H]2N(C)CC[C@@]2(C(=O)Nc2ccccc2)CC1.O=C(O)C(F)(F)F | – | 95.11
47 | O=C(CN1CCN(C(=O)c2sccc2C2CC2)CC1)NC1CC1 | – | 2.485
48 | NCCCc1nc(-c2ccncc2)cs1 | -3.15 | –
49 | CCCn1c(N2CCCC2)nc2c(C)nn(C)c2c1=O | – | 74.14
50 | CN1CCCN(CC(=O)NCCCc2ncc[nH]2)CC1 | -15.47 | –
51 | COc1ncccc1-c1cccc(C#N)n1 | 5.499 | –
52 | CCc1ccccc1OCC(=O)N1CCOCC1c1ncon1 (configuration not stated) | – | 7.498

Row | Structure (SMILES) | Percent Effect (50 µM) [%] | Percent Effect (10 µM) [%]
53 | CC(C)c1cc(=O)[nH]c(-n2nc(C3CC3)cc2N)n1 | – | 94.68
54 | COc1ccc(CN2CCCNCC2)cc1 | 13.71 | –
55 | O=C(NCc1cccnc1)c1cn2cccnc2n1 | -2.314 | –
56 | CC(C)Cc1cc(C(=O)N(C)Cc2cnccn2)on1 | 13.67 | –
57 | CC(C)[C@@H]1CN(C(=O)c2ccc(O)cn2)C[C@H]1N(C)C | -13.98 | –
58 | Cc1cc(NCCO)nc(N2CCN(C)CC2)c1C#N | – | -10.98
59 | Clc1cccc(-c2cccc(N3CCC(NC4CCOCC4)CC3)c2)c1 | – | 94.46
60 | Nc1cc(N2CCC(c3cc(Cc4ccccc4)n[nH]3)CC2)ccn1 | – | 67.3
61 | CCn1c(NCC2CCCO2)nc2c(C)nn(C)c2c1=O (configuration not stated) | – | 22.67
62 | Cc1ccc(F)cc1S(=O)(=O)N1C[C@H](C2CC2)[C@@H](N)C1 | 98.86 | –
63 | O=C(NCC(F)(F)F)c1ccccc1NCCCO | 5.629 | –
64 | COc1ccccc1CC1CCCN(C(=O)c2cc[nH]n2)C1 (configuration not stated) | – | 4.307
65 | CCN(C)C(=O)CNc1ccccc1S(=O)(=O)CC | -2.619 | –
66 | O=C(c1cnc(-c2cccnc2)nc1)N1CCSCC1 | – | 1.887
67 | COc1ccc(CNCCn2cccn2)cc1OC | -8.387 | –
68 | COCC(O)CN(C)CCn1cc(Br)cn1 (configuration not stated) | 16.66 | –
69 | CC1Cc2ccccc2N1C(=O)c1ccccn1 (configuration not stated) | 2.942 | –
70 | Cn1cc(NC(=O)CSc2nccn2C)cn1 | 23.13 | –
71 | CCN1C[C@H](NC(=O)c2snnc2C(C)C)[C@@H](OC)C1 | 82.91 | –
72 | O=C([C@@H]1CCCN1)N1CCCC1c1cccnc1 (some centres not stated) | -9.249 | –
73 | Cc1nn(C)cc1-c1cc(C(F)(F)F)nc(NC2CCN(C)CC2)n1 | – | 3.167
74 | CCCC(O)CNS(=O)(=O)c1cc(F)cc(F)c1 (configuration not stated) | -5.662 | –
75 | CC1Sc2ccc(C(=O)N(C)C)cc2NC1=O (configuration not stated) | -6.489 | –
76 | Cc1[nH]c2ccccc2c1-c1ccnc(N[C@@H](CO)C(C)C)n1 | – | 48.14
77 | CC1(c2ccncc2)NC(=O)c2ccccc2N1 (configuration not stated) | 11.28 | –
